Source: PubChem
Most compounds without a hit are left out; they make up all but 17% or so of the library.
TGFb SMAD3 inh – blocks TGF-b signaling. HepG2 CAGA-GFP TGF-b/SMAD3 reporter, GFP fluorescence, 18 h; TGF-beta stimulated, 500 pg/mL final. Potency, µM (titrated, usually from 46.1 µM), actives largely listed as inhibitors. hit rate 1.2% among 410,000. AID 588855; note: nearly all actives have a fitted effect of over 65% in size
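Using HEPG2 CAGA-GFP reporter cells at 1000 cells/well, we pinned test compounds, stimulated with recombinant TGF-beta (500 pg/mL final) and measured total well GFP after 18 h.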
ATXN viability – reduces viability in counter-screen for ATXN expression inhibitors. S2 cells (HEK-293 line with an ATXN2-luciferase reporter) viability, CellTiter-Fluor protease fluorescence, 24 h. Potency, µM (top dose mostly 56.7 µM), actives largely listed as cytotoxic. hit rate 0.49% among 400,000; note: nearly all actives have a fitted effect of over 40% in size
TDP1 cell CPT – DT40-hTDP1 cell growth loss with CPT; chicken DT40 Tdp1-/-;hTDP1 cells + 20 nM CPT, ATP luminescence, 48 h; Potency, µM (highest dose often 46.2 µM), hits mostly inhibitors; hit rate 12% among 420,000; AID 686979; note: nearly all actives have a fitted effect of over 55% in size
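Cell growth measured by CellTiter-Glo luminescence after a minimum 48 h, 37 C compound exposure with 20 nM CPT in Tdp1-knockout DT40 cells stably expressing hTDP1, seeded 400/well; qHTS titration format.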
HepG2 tox – kills HepG2 cells in TGF-b inhibitor counter-screen; HepG2 CAGA-GFP viability, ATP luminescence, 18 h; Potency, µM (series often up to 46.1 µM), most hits filed as cytotoxic; hit rate 0.76% among 410,000; AID 588856
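HepG2 CAGA-GFP cells (1000/well, DMEM with 1% FBS) received compound, then TGF-beta at 500 pg/mL final, and were incubated 18 hours at 37 degrees C. Viability was read by CellTiter-Glo luminescence. Media-only wells were set as complete cell-killing and DMSO as no toxicity.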
TDP1 cell noCPT – qHTS for Inhibitors of human tyrosyl-DNA phosphodiesterase 1 (TDP1): qHTS in cells in absence of CPT; DT40 Tdp1-/- hTDP1 cells, no CPT, ATP luminescence, 48 h; Potency, µM (doses to about 46.2 µM), most hits filed as inhibitors; hit rate 15% among 420,000; AID 686978, 2013; note: nearly all actives have a fitted effect of over 55% in size
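Camptothecin absent (DMSO only). Human TDP1-complemented DT40 knockout cells, 400 cells/well, 37 °C for minimum 48 hr; ATP measured via CellTiter-Glo, 30 min dark incubation, luminescence.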
ATXN2 expr inh – inhibitors of ATXN2 expression | HEK-293 ATXN2-luciferase reporter, luminescence, 24 h | Potency, µM (top dose mostly 57 µM), actives largely listed as inhibitors | hit rate 0.72% among 360,000; note: nearly all actives have a fitted effect of over 55% in size
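ATXN2-luciferase reporter cells (luciferase flanked by upstream and downstream ATXN2 gene portions) were treated 24 h at 37 °C with compounds at up to 57 uM. SteadyGlo luminescence gave expression; GF-AFC fluorescence gave viability.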
A number is an active result; i = inactive; ? = inconclusive; nt = no result given; [ ] = remark or other dose. Calls come from the whole dose curve; as a rule, active = well fitted curve in the direction sought with a large enough effect; inconclusive = small, poorly fitted or top-dose-only effect, or another doubt; inactive = no such curve, though single readings can be large; an effect the other way counts as inactive or inconclusive.

SMILES | TGFb SMAD3 inh | ATXN viability | TDP1 cell CPT | HepG2 tox | TDP1 cell noCPT | ATXN2 expr inh
COC(=O)Cc1c[nH]c2cccc(OCC(O)CN(Cc3ccccc3)C(C)C)c12 (stereo not given) | i | i | ? | i | ? | i
CCOC(=O)c1c(NC(=O)CN2CCCc3ccccc32)sc(C(C)=O)c1C | i | i | ? | i | 20.6µM | i
COc1ccc2cc(CNCc3nonc3C)c(N3CCCC(CO)C3)nc2c1 (stereo not given) | nt | i | i[9.04 µM] | nt | i | nt
Cc1ccc(C(=O)Nc2ccc3oc(-c4ccc(C(C)(C)C)cc4)nc3c2)cc1 | i | i | ? | i | 8.2µM | i
COc1cc2sc3ccc(C#Cc4ccccn4)cc3c(=O)c2cc1OC | i | ? | i | i | ? | i
CC(C)CC1C(=O)N(Cc2cn(Cc3ccco3)nn2)CCS(=O)(=O)N1Cc1ccc(-c2ccc(F)nc2)cc1 (stereo not given) | ? | nt | ? | i | 23µM | ?
CCc1nc2c(OCc3ccc(C(=O)OC)cc3)cccn2c1N(C)C(=O)c1ccc(OC)cc1 | i | i | ? | i | ? | i
CCCCN1C(=O)C(O)(c2c(C)[nH]c3ccccc23)c2ccccc21 (stereo not given) | ? | i | 5.8µM | i | 5.8µM | i
Cc1cccnc1NC(=O)c1nn(C)c2c1CS(=O)(=O)c1ccccc1-2 | i | i | i | i | i | i
Cc1cc(NC(=O)CCc2ccc(S(=O)(=O)N3CCOCC3)cc2)n(-c2ccccc2)n1 | i | i | 11.6µM | i | 8.2µM | i
CC(C)(C)C(=O)Nc1ccc(NC(=O)c2ccco2)nc1 | i | i | i | i | i | 0.89µM
Cc1ccccc1CNC(=O)C(=O)NCC(c1cccs1)S(=O)(=O)c1ccc(Cl)cc1 (stereo not given) | ? | i | ? | i | 23µM | i
COc1ccc(CN2CCN(Cc3ccc(C)cc3)CC2)c(OC)c1 | ? | i | i | i | ? | i
OCCN(Cc1ccccc1)c1ncnc2sccc12 | i | i | ? | i | 13µM | i
CSc1ccccc1NC(=S)NC1CCCC1 | i | i | i | i | i | i
COc1ccc(CCNC(=O)Nc2nc(C(N)COCc3ccccc3)cs2)cc1OC (stereo not given) | i | i | ? | i | ? | i
CCC(C)(C(=O)NC1CCCC1)N(C)C(=O)c1ccccn1 (stereo not given) | i | i | i | i | i | i
O=C(Nc1ccc(Cl)cc1)C1Cc2c(-c3cccc(F)c3)ccnc2O1 (stereo not given) | ? | ? | ? | i | 18.4µM | i
COc1ccccc1NC(=O)Cn1c(=O)n(CC2CCC(C(=O)NCCc3ccccc3)CC2)c(=O)c2ccccc21 (stereo not given) | i | i | 18µM | i | ? | i
Cc1cc(C)c(CN2CCN(C(=O)Cn3cnc(C(=O)Nc4ccc(C)c(C)c4)n3)CC2)c(C)c1 | 16µM | ? | ? | i | i | ?
CC(C)(C)n1nnnc1C(c1ccccc1)N1CCN(c2ncccc2C(F)(F)F)CC1 (stereo not given) | nt | ? | 18.4µM | nt | 25.9µM | i
CCCCNC(=O)[C@@H]1CC=C[C@@H]2CCN(CCCC)C(=O)[C@@H]21 | i | nt | i | i | ? | nt
Cc1c(C(=O)OC2CCCCC2)[nH]c2c1C(=O)CC(c1ccccc1Cl)C2 (stereo not given) | i | ? | 4.1µM | i | 2.1µM | i
O=C(Nc1ccc(S(=O)(=O)Nc2ccc(F)cc2)cc1)c1ccc(CN2CCOCC2)cc1 | i | i | ? | i | 18µM | i
C(=N\Nc1nc2ccccc2s1)/c1ccc2c(c1)OCO2 | i | i | i | i | ? | i
SMILES | TGFb SMAD3 inh | ATXN viability | TDP1 cell CPT | HepG2 tox | TDP1 cell noCPT | ATXN2 expr inh
CCN1CCN(C(=O)c2cc(NC(=O)COC)cc3nc(-c4ccncc4)n(C)c23)CC1 | nt | i | i | nt | i | nt
CC1(C)CC(=O)C2=C(C1)Nc1ccccc1NC2c1cc(Cl)ccc1O (stereo not given) | i | i | 18.4µM | i | 23.1µM | i
CCN(c1ccccc1)c1nc(Cl)nc2c1cnn2C | i | i | ? | i | 13µM | i
COc1ccc(C(C)=O)cc1CSc1nc2ccccc2c(=O)n1-c1ccccc1 | i | nt | ? | i | ? | ?
Cc1ccc(F)c(S(=O)(=O)NC(=O)C2(C)CCN2C(=O)c2ccc(C3CCCCC3)cc2)c1 (stereo not given) | i | i | i | i | ? | i
COc1ccc(CC2SC(=Nc3ccc(F)cc3)NC2=O)cc1 (stereo not given) | i | i | i | i | ? | i
O=C1CC(N2CCOCC2)C(=O)N1Cc1ccc(N2CCCC2=O)cc1 (stereo not given) | i | i | i | i | i | i
COc1ccc(NC(=O)Cn2c(=O)cc(C)c3c(C)nn(C)c32)cc1 | i | i | ? | i | 3.3µM | i
Cc1ccc2oc(-c3cccc(NC(=O)c4ccc(Br)o4)c3C)nc2c1 | i | i | ? | i | ? | i
CCCn1c(SCC(=O)N2CCN(c3ccccc3)CC2)nc2ccccc2c1=O | i | i | ? | i | ? | i
Cc1ccc(S(=O)(=O)N(c2nc(NC(C)C)nc(NC(C)C)n2)n2cnnc2)cc1 | ? | ? | i | i | ? | i
CCOC(=O)c1cnc2ccc(OCC)cc2c1N(C)Cc1ccccc1 | ? | i | ? | i | 23.1µM | i
CC(C)(C)OC(=O)NCCc1nnc(SCc2ccccc2Cl)o1 | i | i | i | i | ? | i
O=C(O)/C=C/C(O)c1ccc(Cl)cc1 (stereo not given) | i | i | i | i | i | i
Cc1ccc2ncnc(Nc3cccc([N+](=O)[O-])c3)c2c1 | i | i | 23µM | i | ? | i
Cc1ccc(Nc2cc(-c3ccccc3)nc(C)n2)cc1 | i | ? | ? | i | 26µM | i
COc1ccccc1CNC(=O)C/C(C)=N/NC(=O)COc1ccc(C)cc1Br | i | i | 12µM | i | 12µM | i
CCCCOc1ccc(C(=O)NNC(=O)c2cnccn2)cc1OC | i | i | 8.2µM | i | 21µM | ?
CCOc1ccccc1Nc1sc(C(=O)c2ccccc2)c(N)c1C(=O)Nc1ccc(F)cc1 | 14µM | i | ? | i | 13µM | i
CN(CC(=O)Nc1cccc(S(=O)(=O)N2CCCCC2)c1)Cc1ccc(F)cc1 | i | ? | ? | i | ? | nt
CC(=O)Nc1cccc(OCCCOc2ccc([N+](=O)[O-])cc2)c1 | i | ? | 13µM | i | 3.7µM | nt
O=C(NCc1ccco1)/C(=C/c1cccc(C(F)(F)F)c1)c1nc2ccccc2[nH]1 | i | ? | 9.2µM | i | 5.8µM | ?
CC(=O)Nc1ccc(NC(=O)COc2c(C)cc(Br)cc2C)cc1 | i | i | i | i | i | i
O=C(NC(=S)NC1CCCCCCCCCCC1)c1cccnc1 | i | i | ? | i | 15µM | i
